{"source": "PubChem BioAssay (NCATS)", "note": "Records with an inconclusive call do not appear. Where a call stands in place of a potency, no number is given. A number with no mark means an inactive call. Active and inactive are the calls of the source. The call rests on the fitted dose curve; in most records, active means well fitted inhibition curve with a large enough effect; inconclusive means small, poorly fitted or top-dose-only effect; inactive means no such curve, though single readings can be large or run the other way."}
{"target": "Rap guanine nucleotide exchange factor 4 (Homo sapiens) (UniProt Q8WZA2)", "sequence (Q8WZA2 whole entry, looked up)": "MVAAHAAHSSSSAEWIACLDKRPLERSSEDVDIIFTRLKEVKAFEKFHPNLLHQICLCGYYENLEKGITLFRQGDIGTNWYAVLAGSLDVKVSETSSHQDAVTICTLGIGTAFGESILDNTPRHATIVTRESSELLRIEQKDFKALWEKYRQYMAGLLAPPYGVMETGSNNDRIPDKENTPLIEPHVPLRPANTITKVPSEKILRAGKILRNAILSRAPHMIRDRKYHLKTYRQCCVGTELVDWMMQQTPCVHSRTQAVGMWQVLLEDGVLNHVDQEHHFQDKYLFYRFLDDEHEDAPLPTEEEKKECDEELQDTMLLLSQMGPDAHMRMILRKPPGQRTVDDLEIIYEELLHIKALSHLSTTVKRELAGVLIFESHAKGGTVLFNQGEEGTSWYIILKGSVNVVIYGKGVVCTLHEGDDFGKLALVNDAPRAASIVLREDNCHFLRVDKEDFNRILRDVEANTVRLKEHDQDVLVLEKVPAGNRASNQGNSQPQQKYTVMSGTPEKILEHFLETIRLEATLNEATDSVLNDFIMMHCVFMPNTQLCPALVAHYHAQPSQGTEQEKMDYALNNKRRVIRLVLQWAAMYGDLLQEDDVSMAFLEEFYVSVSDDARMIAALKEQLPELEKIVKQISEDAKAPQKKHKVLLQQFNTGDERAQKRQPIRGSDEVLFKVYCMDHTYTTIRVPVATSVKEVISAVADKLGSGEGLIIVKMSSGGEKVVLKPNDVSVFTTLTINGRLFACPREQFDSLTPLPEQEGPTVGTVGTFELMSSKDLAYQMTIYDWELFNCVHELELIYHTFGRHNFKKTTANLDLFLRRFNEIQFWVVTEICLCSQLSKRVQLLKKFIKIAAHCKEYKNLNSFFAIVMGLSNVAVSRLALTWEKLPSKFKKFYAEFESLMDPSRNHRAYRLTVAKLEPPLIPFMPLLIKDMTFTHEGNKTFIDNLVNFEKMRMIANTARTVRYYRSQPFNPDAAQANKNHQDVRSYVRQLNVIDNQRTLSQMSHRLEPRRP", "test": "Confirmatory qHTS for antagonist of cAMP-regulated guanine nucleotide exchange factor 4 (EPAC2) (AID 1645885); further: nearly all actives have a fitted effect of over 25% in size; further: potency means the concentration at half of the fitted maximal effect", "conditions": "EPAC2 Rap1B-BODIPY-GDP exchange fluorescence, biochemical; series mostly up to 12.7 µM"}
{"smiles": "Cc1ccc(C(=O)Nc2cccc(-c3ccc(N4CCOCC4)nn3)c2)cc1C", "Potency": "inactive"}
{"smiles": "Nc1ccc(SC(F)(F)F)cc1C(=O)c1ccccc1", "Potency": "inactive"}
{"smiles": "CS/C(=C\\C(=O)c1ccco1)Nc1ccccc1Cl", "Potency": "inactive"}
{"smiles": "O=c1nc(/C=C/c2cccn2-c2ccc([N+](=O)[O-])cc2)cc(C(F)(F)F)[nH]1", "Potency": "inactive"}
{"smiles": "COc1ccc(OC)c(-n2c(SC)nnc2-c2c[nH]c3ccccc23)c1", "Potency": "inactive"}
{"smiles": "COc1ccc(-c2cc(C(F)(F)F)c3c(n2)sc2c(O)cc(=O)[nH]c23)c(OC)c1", "Potency": "inactive"}
{"smiles": "COc1cc(NC(=O)c2cccc([N+](=O)[O-])c2)ccc1NC(=O)c1ccco1", "Potency": "inactive"}
{"smiles": "O=C1C(=O)c2cccnc2-c2ncccc21", "Potency": "inactive"}
{"smiles": "O=c1[nH]cc(N=Cc2cc(Cl)cc(Cl)c2O)c(=O)[nH]1", "Potency": "inactive"}
{"smiles": "O=S(=O)(Nc1cc(Sc2ncn[nH]2)c(O)c2ccccc12)c1ccccc1", "Potency": "inactive"}
{"smiles": "COc1ccc(-n2c(NC(=O)c3ccco3)c(C#N)c3nc4ccccc4nc32)cc1", "Potency": "inactive"}
{"smiles": "O=C(O)c1ccn2c(C(=O)c3ccc(Cl)cc3)c(-c3ccccc3)cc2c1", "Potency": "inactive"}
{"smiles": "O=C(O)/C=C\\C(=O)Nc1ccccc1C#Cc1ccc(Br)cc1", "Potency": "1.35 µM (active)"}
{"smiles": "Cc1ccc(C)c(N2CCN(C(=O)c3ccc4c(=O)n5c(nc4c3)CCCCC5)CC2)c1", "Potency": "inactive"}
{"smiles": "Cc1ccc(Cn2ccnc2SCC(=O)Nc2ccc3c(c2)OCO3)cc1", "Potency": "inactive"}
{"smiles": "O=C(CSc1nc(O)cc(=O)n1-c1ccccc1)Nc1nc2ccccc2s1", "Potency": "inactive"}
{"smiles": "CCOc1cccc(CNc2ccc(O)cc2)c1OCc1ccc(Cl)cc1", "Potency": "inactive"}
{"smiles": "O=C(NCc1ccc2c(c1)CCN2C(=O)c1ccccc1)Nc1cccc(C(F)(F)F)c1", "Potency": "inactive"}
{"smiles": "COc1ccc(N2Cc3cccc(C(=O)Nc4ccc(C(C)C)cc4)c3C2=O)cc1", "Potency": "inactive"}
{"smiles": "O=C(COC(=O)C1(c2ccc(Cl)cc2)CCCC1)NCc1ccco1", "Potency": "75.7 µM (active)"}
{"smiles": "Nc1ccccc1C(=O)NNc1c2ccccc2nc2ccccc12", "Potency": "inactive"}
{"smiles": "Cc1ccc(OCC(=O)Nc2ccc(C)c(S(=O)(=O)N3CCCCCC3)c2)c([N+](=O)[O-])n1", "Potency": "inactive"}
{"smiles": "Cc1ccc(-c2nc(-c3cc4cccc(OCc5ccc(F)cc5)c4oc3=O)no2)cc1", "Potency": "inactive"}
{"smiles": "CCc1ccc(/C=C2\\SC(=S)N(CCCC(=O)Nc3ccccc3C(=O)O)C2=O)cc1", "Potency": "inactive"}
{"smiles": "Cc1ccc(C(C[N+](=O)[O-])c2c(-c3ccccc3O)[nH][nH]c2=O)cc1", "note": "(stereo not given)", "Potency": "3.38 µM (active)"}
{"smiles": "CCOC(=O)Cc1cc(=O)n2[nH]c(-c3ccccc3)c(-c3ccccc3)c2n1", "Potency": "inactive"}
{"smiles": "COc1cc2c(cc1OC)C(c1ccc(Cl)cc1)N(c1ccc(C)c(F)c1)C(=O)C2", "note": "(stereo not given)", "outcome": "inactive [at 12.7 µM]"}
{"smiles": "COC(=O)CC1(C(=O)OC)Oc2ccc(Br)cc2C(=O)N1c1cccc(Cl)c1Cl", "note": "(stereo not given)", "Potency": "1.69 µM (active)"}
{"smiles": "Cc1ccc(Nc2c(-c3ccccn3)nc3cccc(C)n23)cc1", "Potency": "inactive"}
{"smiles": "Cn1c(=O)c2c(-c3ccccc3Br)n(Cc3ccccc3)cc2n(C)c1=O", "Potency": "inactive"}
{"smiles": "COc1cn(-c2ccccc2)nc1C(=O)Nc1ccc(C)cc1Cl", "Potency": "95.3 µM (active)"}
{"smiles": "O=[N+]([O-])c1cc(Br)ccc1NS(=O)(=O)c1ccccc1", "Potency": "inactive"}
{"smiles": "O=C(OCC1OC(n2ncc(=O)[nH]c2=O)C(OC(=O)c2ccccc2)C1OC(=O)c1ccccc1)c1ccccc1", "note": "(stereo not given)", "Potency": "inactive"}
{"smiles": "CC(CNC(=O)c1sc2ncccc2c1-n1cccc1)c1ccccc1", "note": "(stereo not given)", "Potency": "inactive"}
{"smiles": "Cc1cc(CSc2ccc(Cl)cc2)ccc1N", "Potency": "inactive"}
{"smiles": "COc1ccc(Nc2cc(C(=O)NCCCN3CCN(c4ccccc4F)CC3)c3ccccc3n2)c(OC)c1", "Potency": "inactive"}
{"smiles": "CC(C)c1ccc(/C=C/C(=O)Nc2ccc(CN3CCOCC3)cc2)cc1", "Potency": "95.3 µM (active)"}
{"smiles": "Cc1cccc(N2CCN(C(=O)c3[nH]c(C(F)(F)F)nc3-c3ccccc3)CC2)c1C", "Potency": "inactive"}
{"smiles": "O=C1C=C(Nc2cccc3cccnc23)c2ccccc2C1=O", "Potency": "inactive"}
{"smiles": "O=C1C(=O)c2ccc(-c3ccccc3)cc2-c2ccccc21", "Potency": "inactive"}
{"target": "Rap guanine nucleotide exchange factor 3 (Homo sapiens) (UniProt O95398)", "sequence (O95398 whole entry, looked up)": "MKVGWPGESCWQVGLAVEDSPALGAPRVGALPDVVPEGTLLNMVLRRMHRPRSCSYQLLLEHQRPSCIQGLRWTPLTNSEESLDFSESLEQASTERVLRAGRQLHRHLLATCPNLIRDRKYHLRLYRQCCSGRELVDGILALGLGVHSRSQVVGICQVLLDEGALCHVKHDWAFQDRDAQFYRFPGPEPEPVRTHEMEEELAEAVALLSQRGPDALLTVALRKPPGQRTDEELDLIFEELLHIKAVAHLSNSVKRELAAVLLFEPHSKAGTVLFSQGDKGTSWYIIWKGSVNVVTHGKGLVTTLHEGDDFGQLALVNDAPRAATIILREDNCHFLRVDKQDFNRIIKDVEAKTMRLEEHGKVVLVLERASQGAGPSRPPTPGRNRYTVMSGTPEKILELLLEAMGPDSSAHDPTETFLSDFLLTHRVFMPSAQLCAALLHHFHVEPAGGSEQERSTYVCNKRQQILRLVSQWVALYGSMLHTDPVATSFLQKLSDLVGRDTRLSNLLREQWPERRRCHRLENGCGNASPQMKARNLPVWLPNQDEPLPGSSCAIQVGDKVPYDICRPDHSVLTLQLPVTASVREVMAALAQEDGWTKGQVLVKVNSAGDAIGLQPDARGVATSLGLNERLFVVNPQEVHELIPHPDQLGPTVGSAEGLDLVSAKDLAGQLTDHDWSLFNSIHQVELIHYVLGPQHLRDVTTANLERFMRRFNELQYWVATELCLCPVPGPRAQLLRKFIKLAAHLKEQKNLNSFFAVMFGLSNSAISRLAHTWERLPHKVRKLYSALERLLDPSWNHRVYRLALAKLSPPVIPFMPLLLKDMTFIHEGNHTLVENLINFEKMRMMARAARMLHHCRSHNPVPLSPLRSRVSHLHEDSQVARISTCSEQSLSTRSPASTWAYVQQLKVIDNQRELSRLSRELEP", "test": "Counterscreen qHTS for antagonist of cAMP-regulated guanine nucleotide exchange factor 3 (EPAC1) (AID 1645888);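 further: fluorescence loss as bound BODIPY-GDP is released from Rap1B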", "conditions": "Rap1B-BODIPY-GDP nucleotide exchange, fluorescence; series mostly up to 154 µM", "how_it_was_run": "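Rap1B–BODIPY-GDP (250 nM) with 50 uM GDP; compounds pin-transferred to 9.74 nM–152 uM final (activator) or from 7.32 nM upwards (inhibitor). Fluorescence Ex/Em 480/540 nm read at 5 and 30 min, then after adding cAMP or buffer, at room temperature.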"}
{"smiles": "Cc1ccc(C(=O)Nc2cccc(-c3ccc(N4CCOCC4)nn3)c2)cc1C", "Potency": "inactive"}
{"smiles": "Nc1ccc(SC(F)(F)F)cc1C(=O)c1ccccc1", "activity change, negative = inhibition": "-9.64% [at 30.8 µM]"}
{"smiles": "CS/C(=C\\C(=O)c1ccco1)Nc1ccccc1Cl", "Potency": "inactive"}
{"smiles": "O=c1nc(/C=C/c2cccn2-c2ccc([N+](=O)[O-])cc2)cc(C(F)(F)F)[nH]1", "Potency": "inactive"}
{"smiles": "COc1ccc(OC)c(-n2c(SC)nnc2-c2c[nH]c3ccccc23)c1", "Potency": "inactive"}
{"smiles": "COc1ccc(-c2cc(C(F)(F)F)c3c(n2)sc2c(O)cc(=O)[nH]c23)c(OC)c1", "Potency": "inactive"}
{"smiles": "COc1cc(NC(=O)c2cccc([N+](=O)[O-])c2)ccc1NC(=O)c1ccco1", "Potency": "inactive"}
{"smiles": "O=C1C(=O)c2cccnc2-c2ncccc21", "Potency": "inactive"}
{"smiles": "O=c1[nH]cc(N=Cc2cc(Cl)cc(Cl)c2O)c(=O)[nH]1", "Potency": "inactive"}
{"smiles": "O=S(=O)(Nc1cc(Sc2ncn[nH]2)c(O)c2ccccc12)c1ccccc1", "activity change, negative = inhibition": "3.32% [at 30.8 µM]"}
{"smiles": "COc1ccc(-n2c(NC(=O)c3ccco3)c(C#N)c3nc4ccccc4nc32)cc1", "Potency": "inactive"}
{"smiles": "O=C(O)c1ccn2c(C(=O)c3ccc(Cl)cc3)c(-c3ccccc3)cc2c1", "Potency": "inactive"}
{"smiles": "O=C(O)/C=C\\C(=O)Nc1ccccc1C#Cc1ccc(Br)cc1", "Potency": "inactive"}
{"smiles": "Cc1ccc(C)c(N2CCN(C(=O)c3ccc4c(=O)n5c(nc4c3)CCCCC5)CC2)c1", "activity change, negative = inhibition": "-18% [at 30.8 µM]"}
{"smiles": "Cc1ccc(Cn2ccnc2SCC(=O)Nc2ccc3c(c2)OCO3)cc1", "Potency": "inactive"}
{"smiles": "O=C(CSc1nc(O)cc(=O)n1-c1ccccc1)Nc1nc2ccccc2s1", "Potency": "inactive"}
{"smiles": "CCOc1cccc(CNc2ccc(O)cc2)c1OCc1ccc(Cl)cc1", "Potency": "inactive"}
{"smiles": "O=C(NCc1ccc2c(c1)CCN2C(=O)c1ccccc1)Nc1cccc(C(F)(F)F)c1", "Potency": "inactive"}
{"smiles": "COc1ccc(N2Cc3cccc(C(=O)Nc4ccc(C(C)C)cc4)c3C2=O)cc1", "Potency": "inactive"}
{"smiles": "O=C(COC(=O)C1(c2ccc(Cl)cc2)CCCC1)NCc1ccco1", "Potency": "inactive"}
{"smiles": "Nc1ccccc1C(=O)NNc1c2ccccc2nc2ccccc12", "Potency": "inactive"}
{"smiles": "Cc1ccc(OCC(=O)Nc2ccc(C)c(S(=O)(=O)N3CCCCCC3)c2)c([N+](=O)[O-])n1", "Potency": "inactive"}
{"smiles": "Cc1ccc(-c2nc(-c3cc4cccc(OCc5ccc(F)cc5)c4oc3=O)no2)cc1", "Potency": "inactive"}
{"smiles": "CCc1ccc(/C=C2\\SC(=S)N(CCCC(=O)Nc3ccccc3C(=O)O)C2=O)cc1", "activity change, negative = inhibition": "0.611% [at 30.8 µM]"}
{"smiles": "Cc1ccc(C(C[N+](=O)[O-])c2c(-c3ccccc3O)[nH][nH]c2=O)cc1", "note": "(stereo not given)", "activity change, negative = inhibition": "-0.345% [at 30.8 µM]"}
{"smiles": "CCOC(=O)Cc1cc(=O)n2[nH]c(-c3ccccc3)c(-c3ccccc3)c2n1", "Potency": "inactive"}
{"smiles": "COc1cc2c(cc1OC)C(c1ccc(Cl)cc1)N(c1ccc(C)c(F)c1)C(=O)C2", "note": "(stereo not given)", "Potency": "inactive"}
{"smiles": "COC(=O)CC1(C(=O)OC)Oc2ccc(Br)cc2C(=O)N1c1cccc(Cl)c1Cl", "note": "(stereo not given)", "Potency": "inactive"}
{"smiles": "Cc1ccc(Nc2c(-c3ccccn3)nc3cccc(C)n23)cc1", "Potency": "inactive"}
{"smiles": "Cn1c(=O)c2c(-c3ccccc3Br)n(Cc3ccccc3)cc2n(C)c1=O", "Potency": "inactive"}
{"smiles": "COc1cn(-c2ccccc2)nc1C(=O)Nc1ccc(C)cc1Cl", "Potency": "inactive"}
{"smiles": "O=[N+]([O-])c1cc(Br)ccc1NS(=O)(=O)c1ccccc1", "activity change, negative = inhibition": "-16.7% [at 30.8 µM]"}
{"smiles": "O=C(OCC1OC(n2ncc(=O)[nH]c2=O)C(OC(=O)c2ccccc2)C1OC(=O)c1ccccc1)c1ccccc1", "note": "(stereo not given)", "activity change, negative = inhibition": "-8.49% [at 30.8 µM]"}
{"smiles": "CC(CNC(=O)c1sc2ncccc2c1-n1cccc1)c1ccccc1", "note": "(stereo not given)", "Potency": "inactive"}
{"smiles": "Cc1cc(CSc2ccc(Cl)cc2)ccc1N", "Potency": "inactive"}
{"smiles": "COc1ccc(Nc2cc(C(=O)NCCCN3CCN(c4ccccc4F)CC3)c3ccccc3n2)c(OC)c1", "Potency": "inactive"}
{"smiles": "CC(C)c1ccc(/C=C/C(=O)Nc2ccc(CN3CCOCC3)cc2)cc1", "Potency": "inactive"}
{"smiles": "Cc1cccc(N2CCN(C(=O)c3[nH]c(C(F)(F)F)nc3-c3ccccc3)CC2)c1C", "Potency": "inactive"}
{"smiles": "O=C1C=C(Nc2cccc3cccnc23)c2ccccc2C1=O", "Potency": "inactive"}
{"smiles": "O=C1C(=O)c2ccc(-c3ccccc3)cc2-c2ccccc21", "Potency": "inactive"}
